Assay results: PubChem BioAssay AID1159580 (chemical genetic matrix, 2015)
Several values for one entry are separate records, joined by “and”; a condition that tells them apart may be missing. Identical values can stand only once. Screen size: about 5,500 compounds; about 2,000 (36%) were called active. Another 18% or so got no clear call; they are omitted. No stated cut-off is given here; in the data, active means normalized growth mostly below about 0.91 (no sharp cut-off); inconclusive means no clear call, values can overlap the other calls; inactive means mostly above about 0.92. The list shows a part of the results. A structure can be active in one record and inactive in another.

Test: chemical genetic growth profiling, strain panel (AID 1159580);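 further: tested at 20 µM; growth read once vehicle control cultures reached saturation at 30 °C; 1 = growth at the plate median or of vehicle wells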
Conditions: S. cerevisiae deletion strains, growth OD

Fc1ccc(C(c2ccc(F)cc2)N2CCN(C/C=C/c3ccccc3)CC2)cc1
normalized growth (locus YAL013W, strain DEP1, stronger effect = lower value): 0.996 (inactive) and 0.961 (inactive)
normalized growth (locus YAL021C, strain ccr4, stronger effect = lower value): 0.625 (active)
normalized growth (locus YAL026C, strain drs2, stronger effect = lower value): 0.0836 (active)
normalized growth (locus YAL030W, strain snc1, stronger effect = lower value): 0.293 (active)
normalized growth (locus YAL040C, strain CLN3, stronger effect = lower value): 1.02 (inactive)
normalized growth (locus YBL061C, strain skt5, stronger effect = lower value): 0.214 (active)
normalized growth (locus YBR009C, strain hhf1, stronger effect = lower value): 0.263 (active)
normalized growth (locus YBR021W, strain FUR4, stronger effect = lower value): 0.978 (inactive)
normalized growth (locus YBR023C, strain chs3, stronger effect = lower value): 0.22 (active)
normalized growth (locus YBR171W, strain sec66, stronger effect = lower value): 0.662 (active)
normalized growth (locus YBR229C, strain ROT2, stronger effect = lower value): 0.989 (inactive)
normalized growth (locus YBR231C, strain swc5, stronger effect = lower value): 0.147 (active)
normalized growth (locus YBR279W, strain paf1, stronger effect = lower value): 0.488 (active)
normalized growth (locus YCL011C, strain gbp2, stronger effect = lower value): 0.221 (active)
normalized growth (locus YCL016C, strain dcc1, stronger effect = lower value): 0.234 (active)
normalized growth (locus YCL029C, strain bik1, stronger effect = lower value): 0.945 (inactive)
normalized growth (locus YCL061C, strain MRC1 (second series), stronger effect = lower value): 0.96 (inactive)
normalized growth (locus YCL069W, strain vba3, stronger effect = lower value): 0.18 (active)
normalized growth (locus YCR088W, strain abp1, stronger effect = lower value): 0.374 (active)
normalized growth (locus YDL005C, strain med2, stronger effect = lower value): 0.263 (active)
normalized growth (locus YDL035C, strain GPR1, stronger effect = lower value): 0.976 (inactive)
normalized growth (locus YDL040C, strain nat1, stronger effect = lower value): 0.666 (active)
normalized growth (locus YDL074C, strain BRE1, stronger effect = lower value): 0.904 (inactive)
normalized growth (locus YDL101C, strain DUN1, stronger effect = lower value): 0.973 (inactive)
normalized growth (locus YDL134C, strain PPH21, stronger effect = lower value): 0.993 (inactive)
normalized growth (locus YDL185W, strain tfp1, stronger effect = lower value): 0.966 (inactive)
normalized growth (locus YDL192W, strain arf1, stronger effect = lower value): 0.973 (inactive)
normalized growth (locus YDR001C, strain nth1, stronger effect = lower value): 0.442 (active)
normalized growth (locus YDR069C, strain doa4, stronger effect = lower value): 0.479 (active)
normalized growth (locus YDR101C, strain arx1, stronger effect = lower value): 0.967 (inactive)
normalized growth (locus YDR137W, strain rgp1, stronger effect = lower value): 1.01 (inactive)
normalized growth (locus YDR150W, strain NUM1, stronger effect = lower value): 0.985 (inactive) and 0.925 (active)
normalized growth (locus YDR159W, strain sac3, stronger effect = lower value): 0.15 (active)
normalized growth (locus YDR162C, strain NBP2, stronger effect = lower value): 0.966 (inactive)
normalized growth (locus YDR195W, strain ref2): 1.05 (inactive)
normalized growth (locus YDR297W, strain sur2, stronger effect = lower value): 0.322 (active)
normalized growth (locus YDR318W, strain mcm21, stronger effect = lower value): 0.951 (inactive)
normalized growth (locus YDR334W, strain swr1, stronger effect = lower value): 0.208 (active)
normalized growth (locus YDR335W, strain msn5, stronger effect = lower value): 0.368 (active)
normalized growth (locus YDR363W, strain ESC2, stronger effect = lower value): 0.922 (inactive)
normalized growth (locus YDR388W, stronger effect = lower value): 0.88 (active)
normalized growth (locus YDR392W, strain spt3, stronger effect = lower value): 0.104 (active)
normalized growth (locus YDR502C, strain sam2, stronger effect = lower value): 0.988 (inactive)
normalized growth (locus YEL003W, strain gim4, stronger effect = lower value): 0.326 (active)
normalized growth (locus YEL037C, strain rad23, stronger effect = lower value): 0.215 (active)
normalized growth (locus YEL061C, strain CIN8 (second series), stronger effect = lower value): 0.229 (active)
normalized growth (locus YEL061C, strain CIN8, stronger effect = lower value): 0.991 (inactive)
normalized growth (locus YER015W, strain faa2, stronger effect = lower value): 0.346 (active)
normalized growth (locus YER016W, strain bim1, stronger effect = lower value): 0.715 (active)
normalized growth (locus YER110C, stronger effect = lower value): 0.974 (inactive)
normalized growth (locus YER111C, strain swi4, stronger effect = lower value): 0.663 (active)
normalized growth (locus YER155C, strain BEM2 (second series), stronger effect = lower value): 0.736 (active)
normalized growth (locus YER155C, strain BEM2, stronger effect = lower value): 1.01 (inactive)
normalized growth (locus YER167W, strain BCK2, stronger effect = lower value): 1.01 (inactive)
normalized growth (locus YFR010W, strain ubp6, stronger effect = lower value): 0.297 (active)
normalized growth (locus YGL078C, strain dbp3, stronger effect = lower value): 0.994 (inactive)
normalized growth (locus YGL086W, strain mad1, stronger effect = lower value): 0.999 (inactive)
normalized growth (locus YGL167C, strain pmr1, stronger effect = lower value): 1.01 (inactive)
normalized growth (locus YGL173C, strain kem1, stronger effect = lower value): 0.794 (active)
normalized growth (locus YGL227W, strain vid30, stronger effect = lower value): 0.243 (active)
normalized growth (locus YGL240W, strain doc1, stronger effect = lower value): 0.819 (active)
normalized growth (locus YGL248W, strain PDE1, stronger effect = lower value): 0.99 (inactive)
normalized growth (locus YGL253W, strain hxk2, stronger effect = lower value): 0.0972 (active)
normalized growth (locus YGR078C, strain PAC10, stronger effect = lower value): 0.976 (inactive)
normalized growth (locus YGR135W, strain pre9, stronger effect = lower value): 0.942 (inactive)
normalized growth (locus YGR229C, strain SMI1, stronger effect = lower value): 0.919 (inactive) and 0.24 (active)
normalized growth (locus YGR252W, strain gcn5, stronger effect = lower value): 1.07 (inactive)
normalized growth (locus YHR013C, strain ard1, stronger effect = lower value): 0.149 (active)
normalized growth (locus YHR027C, strain rpn1, stronger effect = lower value): 0.556 (active)
normalized growth (locus YHR030C, strain SLT2, stronger effect = lower value): 0.994 (inactive) and 0.988 (inactive)
normalized growth (locus YHR079C, strain IRE1 (second series), stronger effect = lower value): 0.972 (inactive)
normalized growth (locus YHR079C, strain IRE1, stronger effect = lower value): 0.991 (inactive)
normalized growth (locus YHR094C, strain hxt1, stronger effect = lower value): 0.977 (inactive)
normalized growth (locus YHR129C, strain ARP1, stronger effect = lower value): 0.992 (inactive)
normalized growth (locus YHR142W, strain chs7, stronger effect = lower value): 0.127 (active)
normalized growth (locus YHR200W, strain rpn10, stronger effect = lower value): 0.973 (inactive)
normalized growth (locus YIL066C, strain RNR3, stronger effect = lower value): 0.965 (inactive)
normalized growth (locus YIL073C, strain SPO22, stronger effect = lower value): 1.52 [resistant] (active)
normalized growth (locus YIL125W, strain kgd1, stronger effect = lower value): 0.986 (inactive)
normalized growth (locus YIR030C, strain dcg1, stronger effect = lower value): 0.98 (inactive)
normalized growth (locus YJL092W, strain hpr5, stronger effect = lower value): 0.282 (active)
normalized growth (locus YJL095W, strain BCK1 (second series), stronger effect = lower value): 0.0776 (active)
normalized growth (locus YJL095W, strain BCK1, stronger effect = lower value): 0.918 (inactive) and 0.981 (inactive)
normalized growth (locus YJL115W, strain asf1, stronger effect = lower value): 0.435 (active)
normalized growth (locus YJL129C, strain trk1, stronger effect = lower value): 0.215 (active)
normalized growth (locus YJL134W, strain LCB3, stronger effect = lower value): 0.983 (inactive)
normalized growth (locus YJL154C, strain vps35, stronger effect = lower value): 0.686 (active)
normalized growth (locus YJL164C, strain tpk1, stronger effect = lower value): 0.176 (active)
normalized growth (locus YJL166W, strain qcr8, stronger effect = lower value): 0.19 (active)
normalized growth (locus YJL168C, strain set2, stronger effect = lower value): 0.977 (inactive)
normalized growth (locus YJL187C, strain SWE1 (second series), stronger effect = lower value): 0.946 (inactive)
normalized growth (locus YJL187C, strain SWE1, stronger effect = lower value): 0.231 (active)
normalized growth (locus YJR043C, strain POL32, stronger effect = lower value): 0.983 (inactive)
normalized growth (locus YJR066W, strain TOR1, stronger effect = lower value): 0.928 (inactive)
